The sample as a whole holds a higher share of hits than the screen did.
TTR transcr act: increases transthyretin transcription; SH-SY5Y TTR promoter Gaussia luciferase, luminescence; 100% = recombinant luciferase protein wells; activation, % at 16.7 µM; actives 1.3% (n = 92,000); AID 1117267;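 active = activation above the mean of all tested compounds plus 3 SD, cut at about 9.5% in these data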;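 also: cells exposed to compounds for one day before reading; 0% = median of all test compound wells on the plate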
TTR inh HuH7: counter-screen for TTR activators: TTR transcription inhibitors in HuH7 cells | shares compounds with TTR transcr act | HuH7 TTR promoter-Gaussia luciferase reporter, luminescence | inhibition, % at 16.7 µM | actives 4% (n = 1,100) | AID 1117279;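 active = average inhibition above the solvent-only control wells' mean plus 3 SD, cut at about 15% in these data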;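 also: 0% = cells with DMSO only and 100% = cells with inhibitor control FD; inhibitors lower well luminescence so higher value means more inhibition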
TTR act confirm: confirmation of human transthyretin transcription activators | shares compounds with TTR transcr act | SHSY5Y TTR promoter Gaussia luciferase, luminescence; 100% = purified Lucia enzyme wells, no cells | activation, % at 16.7 µM | 1,100 tested, under 10 active;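 active = mean activation above a set limit taken from the earlier primary screen, cut at about 11% in these data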;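 also: 0% = DMSO-treated cells and 100% = recombinant Lucia luciferase without cells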
Active calls of the source: *.

SMILES | TTR transcr act | others
C=CCN(C(=O)[C@@H](C)[C@@H](O)c1ccc(C(C)=O)cc1)c1ccccc1 | 4.1
Cc1ccccc1C(C(=O)NCc1ccco1)N(CC1CCCO1)C(=O)Cn1nnc2ccccc21 (stereo not drawn) | 12.0* | TTR inh HuH7=-4.1;TTR act confirm=-0.9
CC(C)NC(=O)c1cc2n(n1)C(C(F)(F)F)CC(c1ccco1)N2 (stereo not drawn) | 0.4
C#CCN1CC(N(C)CCOC(=O)c2ccc(C(C)(C)C)cc2)CS1(=O)=O (stereo not drawn) | 0.9
CCSc1nc2sc3c(c2c(=O)n1-c1ccccc1C)CCN(C)C3 | -1.3
Cc1ccc(N2CC(C)Cn3c2nc2c3c(=O)n(CC(=O)OCc3ccccc3)c(=O)n2C)cc1C (stereo not drawn) | 1.1
CCCNC(=O)Cn1c(-c2ccc(F)cc2)cc(C(=O)OCC)c1C | 0.8
C=CC1CN2CCC1CC2C(O)c1ccnc2ccc(OC)cc12 (stereo not drawn) | 13.2* | TTR inh HuH7=-7.7;TTR act confirm=2.6
O=C(OCC(=O)N1CCN(c2ccccc2)CC1)c1ccc(O)cc1O | 15.5* | TTR inh HuH7=-24.7;TTR act confirm=-0.4
CCC[C@H]1[C@@H](NC(=O)c2cccc(N(C)C)c2)CC[C@@]23CCCN2C(=O)CCC[C@@H]13 | 3.3
Cc1ccc(C2=NN(CCC#N)C(=O)CO2)cc1 | 1.5
Cc1ccc(OCC(=O)NC(=S)Nc2ccc(Br)cn2)cc1 | 19.7* | TTR inh HuH7=-9.6;TTR act confirm=-1.1
COC(=O)[C@]12C[C@H](CC(=O)N3CCSCC3)C(=O)N(Cc3ccc(Cl)cc3Cl)C1=C[C@H](C(C)C)O[C@@H]2C1CC1 | 0.8
Cc1ccc(CCNC(=O)C2CCC(CNc3c(N4CCC(C)CC4)c(=O)c3=O)CC2)cc1 (stereo not drawn) | 22.6* | TTR inh HuH7=2.9;TTR act confirm=-0.4
Cc1cc(C)n(CC2CC(=O)N(c3ccc(Cl)cc3)C2=O)n1 (stereo not drawn) | 3.9
Cc1cccc(C)c1OCC(=O)NNC(=O)c1ccoc1C | 7.2
CCOC(=O)c1sc2nc(CN3CCN(c4cccc(C(F)(F)F)c4)CC3)[nH]c(=O)c2c1C | 8.5
CCOC(=O)[C@]12CCCC=C1N(Cc1ccc(OC)cc1)C(=O)[C@@H]2CC(=O)NCC12CC3CC(CC(C3)C1)C2 | -0.5
COc1ccc(NS(=O)(=O)c2cccc(C(=O)O)c2)cc1 | 2.7
CN1CCc2c(sc3nc(SCC(=O)N4CCCCC4)n(-c4ccccc4)c(=O)c23)C1 | 8.0
Cc1ccc(SCc2nc(N)nc(Nc3ccccc3C)n2)cc1C | 6.1
COC(=O)[C@]12C[C@H](CC(=O)NCc3ccc(C)o3)C(=O)N(CCc3ccc(OC)c(OC)c3)C1=C[C@H](C(C)(C)C)O[C@@H]2C | -0.9
C[C@@H](N)P(=O)(O)C[C@H](Cc1ccccc1)C(=O)O | 4.3
COc1ccc(C(C)(C)C)cc1S(=O)(=O)NCC1CCCO1 (stereo not drawn) | 0.8
CCOC(=O)c1cccc(-c2cc(C(=O)OC)c3n(c2=O)CCC3)c1 | -0.9
SMILES | TTR transcr act | others
O=c1c2c3c(sc2n2c(=S)[nH]nc2n1-c1ccccc1)CCC3 | 1.5
Cc1nc(C(=O)NNC(=O)Nc2ccc(Cl)cc2)cs1 | 4.1
O=C(NCCc1ccccc1)c1cc(S(=O)(=O)N2CCCCC2)c[nH]1 | 14.7* | TTR inh HuH7=-2.0;TTR act confirm=-1.3
CCOc1ccc(N(Cc2cc3cc(C)ccc3[nH]c2=O)S(=O)(=O)c2ccccc2)cc1 | -0.8
Cc1cc(C)cc(OCC(=O)NNC(=O)c2ccoc2C)c1 | 0.6
Cc1ccc(N2C(=O)CC(Cn3nc(C)cc3C)C2=O)cc1 (stereo not drawn) | -1.4
Cc1ccc(CC(=O)NC2CCCc3ccccc32)cc1C (stereo not drawn) | -0.9
Cn1c(=O)c2ncn(C)c2n(C)c1=O | 0.1
O=C(NCCc1c[nH]c2ccccc12)OCc1cn(Cc2ccccc2Cl)nn1 | 0.0
CCCCNc1nc2sc3c(c2c(=O)n1-c1cccc(Cl)c1)CCN(C)C3 | 101.8* | TTR inh HuH7=-9.1;TTR act confirm=0.6
O=C(COC(=O)/C=C/c1ccc(F)cc1)NC1CCCC1 | 2.4
O=C(NC1CCCCN(Cc2cccc(Cl)c2)C1=O)c1ccc(Cl)cc1Cl (stereo not drawn) | -2.3
O=C(c1ccc(C(F)(F)F)cc1)N1CCC(=O)N([C@H](COCc2ccc(C(F)(F)F)cc2)Cc2ccccc2)CC1 | -1.3
Cc1ccc(-n2c(CSc3nc(C)cc(C)n3)n[nH]c2=S)cc1 | 26.2* | TTR inh HuH7=-3.1;TTR act confirm=-0.6
O=C(NCCc1nc2ccccc2[nH]1)/C(=C/c1ccco1)NC(=O)c1ccccc1Br | -1.5
CC(C)NCCOCCOc1ccc(Cl)cc1Br | -0.2
CCOC(=O)c1ccc(NC(=O)CN2C(=O)NC3(CCCCCC3)C2=O)cc1 | -1.3
CCC(=O)Nc1ccc(Cl)cc1C(=O)c1ccc[nH]1 | -0.3
CC(C)(N[C@@H](Cc1c[nH]c2ccccc12)C(=O)NCCCc1ccccc1)C(=O)NCc1ccccc1 | -0.6
O=C(Cc1cccs1)NC1CCCCN(Cc2ccc(Cl)cc2)C1=O (stereo not drawn) | 4.9

High-throughput results as filed in PubChem.
